These results are taken from PubChem BioAssay AID651640 (Broad Institute, 2012).

In all, about 350,000 compounds went through this assay and about 6,000 (1.7%) were called active. Another 5% or so got no clear call; they are omitted. The sample holds actives, similar compounds and a random draw of the others, so the mix is not that of the screen. Rule as the data show it: active = CPE inhibition above about 20% (passing the limit was not always enough); inconclusive = no clear call, values can overlap the other calls; tested in BHK-21 cells.

The nature of the assay: inhibitors of DENV2 cytopathic effect, primary screen, cell-based, plate reader, single concentration (AID 651640).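 Also: 0% = median of neutral control wells and 100% = median of positive control wells.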 The note with it: DENV2-infected cells, cytopathic effect rescue, at 9.99 µM, hits give high values.
On to `CO[C@H]1CN(C)C(=O)c2ccc(NC(=O)C3CC3)cc2OC[C@H](C)N(CCc2ccccc2)C[C@@H]1C`, for which the CPE inhibition was 4.92% (inactive).

`CC(C)CC#Cc1ccc2c(c1)O[C@H](CN(C)C(=O)CC1CC1)[C@@H](C)CN([C@@H](C)CO)S2(=O)=O`: the CPE inhibition is 0.266% (inactive).

`C[C@H]([C@@H](O)[C@@H](O)[C@@H](C)C(C)(C)C)[C@H]1CC[C@H]2C3CC[C@H]4C[C@H](OS(=O)(=O)O)[C@@H](OS(=O)(=O)O)C[C@]4(C)[C@H]3CC[C@]12C` (stereo not given in full): the CPE inhibition is -2.49% (inactive).

As for `CCOC(=O)c1c(NC(=O)Cn2nc(C(F)(F)F)cc2C)sc2c1CCC2`, the CPE inhibition was -2.63% (inactive).

Regarding `COC(=O)CN1C(=O)[C@H]2[C@@H](/C=C/c3ccccc3)N3C(=O)CN(CC4CC4)C(=O)[C@@]3(Cc3ccccc3)[C@H]2C1=O`, the CPE inhibition was 51% (active).

On to `CCCN(C)C[C@H]1Oc2ncc(-c3ccccc3OC)cc2C(=O)N([C@H](C)CO)C[C@@H]1C`, for which the CPE inhibition was 14.5% (inactive).

For `C[C@H](CO)N1C[C@H](C)[C@H](CN(C)C)Oc2ccc(NC(=O)Cc3ccccc3)cc2CC1=O`, the CPE inhibition was 9.5% (inactive).

On to `Cc1cc(C)n2c(Nc3c(C)cccc3C)c(CCc3ccccc3)nc2n1`, for which the CPE inhibition was 20.8% (active).

For `O=C(N[C@H]1CC[C@@H](CCNS(=O)(=O)Cc2ccccc2)O[C@H]1CO)c1ccccc1F`, the CPE inhibition is 5.12% (inactive).

With `O=C([C@@H]1[C@@H](CO)[C@@H]2Cn3c(ccc(C4=CCCCC4)c3=O)[C@H]1N2Cc1nccs1)N1CCCCC1`, the CPE inhibition was -3.86% (inactive).

For the molecule `O=C(Nc1ncccc1O)c1ccc(S(=O)(=O)N2CCCC2)cc1`, the CPE inhibition is -6.91% (inactive).

Turning to `CCC(=O)Nc1ccc2c(c1)C(=O)N(C)[C@@H]1CC[C@H](CC(=O)NCCc3ccncc3)O[C@@H]1CO2`, the CPE inhibition is -5.57% (inactive).

Take `C/C=C/c1ccc([C@@H]2[C@H](CO)N(C(=O)c3cnccn3)C23CN(C(C)=O)C3)cc1`: the CPE inhibition was 3.48% (inactive).

With `COc1ccc2c3c([nH]c2c1)[C@H](CO)N(Cc1cccc(F)c1)CC31CCN(Cc2ccccn2)CC1`, the CPE inhibition is 5.05% (inactive).

As for `COc1ccc(CN2[C@H](CO)[C@@H]3c4ccccc4N(C(=O)C4CC4)C[C@@H]32)cc1`, the CPE inhibition was 26.1% (active).

As for `COc1ccc(C(=O)NCCCN2CCOCC2)cc1Br`, the CPE inhibition was 8.89% (inactive).

With `COC(=O)c1c(-c2ccc(OC)cc2)c2c(c3c4ccccc4n(S(=O)(=O)c4ccc(C)cc4)c13)C(=O)N(C)C2`, the CPE inhibition is 2.43% (inactive).

Consider `O=C(CN1CCC(NC(=O)Nc2ccccc2)CC1)Nc1cccc([N+](=O)[O-])c1`, for which the CPE inhibition is -9.16% (inactive).

`N#C[C@H]1[C@@H](c2ccccc2C2=CCCC2)[C@H](CO)N1C(=O)c1cccc(F)c1`: the CPE inhibition was 19.5% (inactive).

As to `CC(C)NC(=O)N1[C@H](CO)[C@@H]2c3ccccc3N(C(=O)c3ccccc3F)C[C@@H]21`, the CPE inhibition was 54.6% (active).

Turning to `C[C@@H]1CN([C@H](C)CO)C(=O)c2cccc(NS(=O)(=O)c3ccc(Cl)cc3)c2O[C@@H]1CN(C)C(=O)Nc1cccc2ccccc12`, the CPE inhibition was -5.49% (inactive).

Consider `O=S(=O)(Cc1ccccc1)N1CCCCN2[C@@H](CO)[C@H](c3ccc(-c4ccccc4)cc3)[C@@H]2C1`, for which the CPE inhibition is 59% (active).

For the molecule `Cc1ccc(S(=O)(=O)N(C)C[C@@H]2Oc3c(NC(=O)Nc4ccccc4)cccc3C(=O)N([C@H](C)CO)C[C@H]2C)cc1`, the CPE inhibition was 5.91% (inactive).

Take `O=C(C[C@@H]1C=C[C@@H](NC(=O)c2ccccc2)[C@H](CO)O1)NCCc1ccncc1`: the CPE inhibition is -5.54% (inactive).

Regarding `C[C@@H]1CCCCO[C@@H](CN(C)C(=O)NC2CCCCC2)[C@H](C)CN([C@@H](C)CO)C(=O)c2cc(NC(=O)Nc3ccc(F)cc3)ccc2O1`, the CPE inhibition is 24.1% (active).

With `Cc1cccn2c(CNCC(C)Oc3cccnc3)c(C(=O)N3CCOCC3)nc12` (stereo not given), the CPE inhibition was 5.69% (inactive).

Turning to `C[C@H](CO)N1C[C@H](C)[C@@H](CN(C)C(=O)Nc2ccc3c(c2)OCO3)OCCCC[C@H](C)Oc2ccc(NC(=O)Nc3ccc4c(c3)OCO4)cc2C1=O`, the CPE inhibition is 0.76% (inactive).

Regarding `C[C@H](CO)N1C[C@H](C)[C@H](CN(C)Cc2cccnc2)Oc2ncc(C3=CCCC3)cc2C1=O`, the CPE inhibition was -1.52% (inactive).

Regarding `C[C@H]1CN([C@@H](C)CO)C(=O)c2cc(Br)cnc2O[C@H]1CN(C)CC1CCCC1`, the CPE inhibition was 7.93% (inactive).

On to `N#Cc1ccc(-c2ccc([C@@H]3[C@H]4CNC[C@@H]3N4Cc3cc(F)ccc3F)cc2)cc1`, for which the CPE inhibition is -0.209% (inactive).

Take `Cc1ccc(S(=O)(=O)N(C)C[C@H]2OCc3ccccc3-c3ccccc3C(=O)N([C@@H](C)CO)C[C@@H]2C)cc1`: the CPE inhibition was 0.795% (inactive).

Take `CCCC#Cc1ccc2c(c1)O[C@H](CN(C)C(=O)c1ccncc1)[C@H](C)CN([C@H](C)CO)S2(=O)=O`: the CPE inhibition was -4.65% (inactive).

As for `C[C@@H]1CN([C@H](C)CO)S(=O)(=O)c2ccc(C#CCC3CCCC3)cc2O[C@H]1CN(C)Cc1ccc(C(=O)O)cc1`, the CPE inhibition was 41.8% (active).

For the molecule `C[C@@H]1CCCCO[C@@H](CN(C)C(=O)C2CCCCC2)[C@H](C)CN([C@H](C)CO)C(=O)c2cc(NC(=O)CCC(F)(F)F)ccc2O1`, the CPE inhibition was 74.2% (active).

For the molecule `Cc1cc(C)c(-c2c(O)c3ccccc3n(C)c2=O)c(C)c1`, the CPE inhibition is 72% (active).

Regarding `O=C(/C=C(O)/C=C/c1ccc(O)cc1)/C=C/c1ccc(O)cc1`, the CPE inhibition is 61.1% (active).

As for `C/C=C(\C)C(=O)N1CC2(CC(c3cccc(NC(=O)CCCCC)c3)=NO2)C[C@@H]1C(N)=O` (stereo not given in full), the CPE inhibition is 85.8% (active).

As to `CCOC(=O)c1cccc(NC(=O)CCOc2ccccc2)c1`, the CPE inhibition was -0.064% (inactive).

As for `C[C@@H]1CN([C@H](C)CO)C(=O)c2cc(C#CC3CCCC3)cnc2O[C@@H]1CN(C)C(=O)C1CCC1`, the CPE inhibition is 0.319% (inactive).

As to `C[C@@H]1CN([C@@H](C)CO)C(=O)c2cc(-c3cncnc3)cnc2O[C@@H]1CN(C)C(=O)c1ccccc1F`, the CPE inhibition is 16.7% (inactive).

Take `COc1ccc(NC(=O)N(C)C[C@@H]2Oc3ccc(NC(=O)CCC(F)(F)F)cc3C(=O)N([C@@H](C)CO)C[C@H]2C)cc1`: the CPE inhibition was -3.47% (inactive).

Consider `COc1ccc(S(=O)(=O)N(C)C[C@H]2OCCCC[C@H](C)Oc3ccc(NC(=O)Nc4ccc5c(c4)OCO5)cc3C(=O)N([C@@H](C)CO)C[C@@H]2C)cc1`, for which the CPE inhibition is -7.54% (inactive).

With `CCOC(=O)N1CCN(Cc2nc3cc(NC(C)=O)ccc3n2C)CC1`, the CPE inhibition is -3.68% (inactive).

For `C[C@@H]1CN([C@H](C)CO)C(=O)c2cc(C#CC3(O)CCCC3)cnc2O[C@H]1CN(C)C(=O)C1CCC1`, the CPE inhibition was 35.8% (active).

In the case of `COCC(=O)Nc1ccc2c(c1)C(=O)N(C)C[C@@H](OC)[C@H](C)CN(C(=O)c1cccnc1)[C@H](C)CO2`, the CPE inhibition was 7.26% (inactive).

Turning to `O=C(CCNC(=O)c1ccc(Br)cc1)NCC(c1ccco1)N1CCCCC1` (stereo not given), the CPE inhibition was 81.5% (active).

As for `CC(C)C1C(=O)N(Cc2cn(CCC3OCCO3)nn2)CCS(=O)(=O)N1Cc1ccc(-c2ccccc2C(F)(F)F)cc1` (stereo not given), the CPE inhibition was -6.47% (inactive).

As to `O=C(NC1CCCCC1)C1CCCN(S(=O)(=O)c2ccc(Br)s2)C1` (stereo not given), the CPE inhibition was 2.35% (inactive).

As for `C[C@H]1CN([C@@H](C)CO)C(=O)c2cccc(NC(=O)C3CCCCC3)c2O[C@H]1CN(C)C(=O)NC1CCCCC1`, the CPE inhibition is 1.03% (inactive).

As to `C[C@@H]1CN([C@@H](C)CO)C(=O)c2cc(C#Cc3ccncc3)cnc2O[C@@H]1CN(C)C(=O)CN(C)C`, the CPE inhibition was -5.91% (inactive).

Take `COc1ccc(NC(=O)N(C)C[C@@H]2Oc3ccc(NS(=O)(=O)c4ccc(OC)cc4)cc3CC(=O)N([C@H](C)CO)C[C@H]2C)cc1`: the CPE inhibition is 11.3% (inactive).

As for `CCOC(=O)C(Cc1ccccc1)NC(=O)CCC(=O)c1ccc(OC)cc1` (stereo not given), the CPE inhibition is -0.51% (inactive).

For the molecule `CNC[C@@H]1Oc2cc(C#CC3(O)CCCC3)ccc2S(=O)(=O)N([C@@H](C)CO)C[C@H]1C`, the CPE inhibition is 12.4% (inactive).

On to `COc1ccc(NC(=O)N(C)C[C@@H]2OCCCC[C@H](C)Oc3ccc(NC(=O)c4ccccc4)cc3C(=O)N([C@H](C)CO)C[C@H]2C)cc1`, for which the CPE inhibition is -12.7% (inactive).

For `C[C@@H]1CN([C@@H](C)CO)C(=O)c2cccc(NS(=O)(=O)c3ccc(Cl)cc3)c2O[C@@H]1CN(C)Cc1ccccc1`, the CPE inhibition is 10.9% (inactive).

With `O=C(CN1CCN(c2ccccc2)CC1)Nc1ccc(F)cc1`, the CPE inhibition was -6.81% (inactive).

Regarding `C[C@H]1CN([C@@H](C)CO)C(=O)c2cc(N(C)C)ccc2O[C@@H]1CN(C)Cc1ccccc1`, the CPE inhibition is 1.9% (inactive).

As to `CCS(=O)(=O)N1CCCCN2[C@@H](CO)[C@@H](c3ccc(-c4ccccc4)cc3)[C@@H]2C1`, the CPE inhibition is 12.3% (inactive).

In the case of `CCCNC(=O)[C@@H]1[C@@H](CO)[C@@H]2Cn3c(cccc3=O)[C@H]1N2C(=O)C1CC1`, the CPE inhibition was -2.53% (inactive).

As to `CS(=O)(=O)N1[C@@H](C#N)[C@H](c2ccc(C#CC3CCCCC3)cc2)[C@@H]1CO`, the CPE inhibition is -6.42% (inactive).

In the case of `COC(=O)[C@@H]1[C@@H](CO)[C@@H]2Cn3c(ccc(C4=CCCC4)c3=O)[C@@H]2N1Cc1cncnc1`, the CPE inhibition is -0.488% (inactive).

Take `Cc1noc(C)c1S(=O)(=O)N(C)C[C@@H]1OCCCC[C@H](C)Oc2ccc(NC(=O)CCC(F)(F)F)cc2C(=O)N([C@H](C)CO)C[C@H]1C`: the CPE inhibition was 18.7% (inactive).

Take `C/C=C/c1cnc2c(c1)C(=O)N([C@@H](C)CO)C[C@@H](C)[C@H](CN(C)C(=O)c1cnccn1)O2`: the CPE inhibition was -1.7% (inactive).

As for `COc1ccc(C2CC(c3cccs3)=NN2C(=O)CSc2nncs2)cc1OC` (stereo not given), the CPE inhibition was 6.81% (inactive).

For the molecule `CCCNC(=O)N1[C@@H]2CN(C)c3ccccc3[C@@H]2[C@@H]1CO`, the CPE inhibition was -0.141% (inactive).

With `CCCNC(=O)C[C@@H]1CC[C@H]2[C@@H](COC[C@H](O)CN2C(=O)Nc2ccc(Cl)c(Cl)c2)O1`, the CPE inhibition is 2.89% (inactive).

Consider `O=C(c1ccccn1)N1CC2(C1)[C@@H](c1ccccc1)[C@@H](CO)N2C(=O)C1CCCCC1`, for which the CPE inhibition was 4.48% (inactive).

On to `COc1ccc(S(=O)(=O)Nc2ccc3c(c2)CC(=O)N([C@@H](C)CO)C[C@@H](C)[C@@H](CN(C)C(=O)Nc2c(C)noc2C)O3)cc1`, for which the CPE inhibition is 29.8% (active).

On to `C[C@H](CO)N1C[C@H](C)[C@H](CN(C)S(=O)(=O)c2cn(C)cn2)OCCCC[C@H](C)Oc2ccc(N(C)C)cc2C1=O`, for which the CPE inhibition was 1.23% (inactive).

In the case of `COc1cc2c(cc1OC)C(c1cccc([N+](=O)[O-])c1)=NCC2`, the CPE inhibition was 3% (inactive).

As for `CCc1cnc(N2[C@H](C#N)[C@H](c3ccccc3-c3ccccc3C)[C@H]2CO)s1`, the CPE inhibition was 6.09% (inactive).

In the case of `CCOC(=O)C1=CC[C@@H](c2ccccc2)N(S(=O)(=O)c2ccc(C)cc2)[C@H]1c1cccc(OC)c1`, the CPE inhibition is -3.53% (inactive).

For the molecule `Cc1ccc(S(=O)(=O)N(C)C[C@H]2OCCCC[C@@H](C)Oc3ccc(NC(=O)NC4CCCCC4)cc3C(=O)N([C@H](C)CO)C[C@@H]2C)cc1`, the CPE inhibition is 0.877% (inactive).

For the molecule `O=C(C1CCCCC1)N1[C@H](CO)[C@@H](c2ccccc2)C12CN(Cc1cccc(Cl)c1)C2`, the CPE inhibition was 27.1% (active).

`COc1ccc(S(=O)(=O)Nc2cccc3c2O[C@H](CN(C)S(=O)(=O)c2ccc(OC)cc2)[C@@H](C)CN([C@H](C)CO)C3=O)cc1`: the CPE inhibition is 21.2% (active).

`C[C@H](CO)N1C[C@H](C)[C@H](CN(C)S(=O)(=O)c2ccccc2)Oc2c(NC(=O)Nc3ccccc3)cccc2C1=O`: the CPE inhibition was -3.55% (inactive).

With `Cc1ccc(S(=O)(=O)N(C)C[C@H]2Oc3c(NS(=O)(=O)c4cccs4)cccc3C(=O)N([C@@H](C)CO)C[C@@H]2C)cc1`, the CPE inhibition was -0.283% (inactive).

On to `C[C@H](CO)N1C[C@H](C)[C@@H](CN(C)C)Oc2ccc(NS(=O)(=O)c3cccs3)cc2C1=O`, for which the CPE inhibition was -7.81% (inactive).

As to `O=C(Cc1ccccn1)N[C@@H]1CC[C@H](CCn2cc(-c3ccc(F)cc3)nn2)O[C@@H]1CO`, the CPE inhibition was -1.64% (inactive).

Regarding `CCNC(=O)[C@H]1[C@H](CO)[C@H]2Cn3c(cccc3=O)[C@@H]1N2Cc1cc(F)ccc1F`, the CPE inhibition is -7.97% (inactive).
